Results published in PubChem BioAssay (EPA / NIEHS).
The source made the active and inactive calls. Rule for the calls: active = hit-call score of the fitted dose curve at least 0.9, where 1 is the maximum; inactive = score below 0.9.

Assay: APR_HepG2_MitoMembPot_72hr: Apredica 72-hour HepG2 Assay for Mitochondrial Membrane Potential (AID 2282917)
Conditions: imaging, actives raise or lower the signal
Summary of the method: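 HepG2 cells dosed 72 hr with compound at 0.39–200 uM in duplicate, 0.5% v/v DMSO final. Mitochondria stained with 250 nM MitoTracker Red CMXRos for 30 min before formaldehyde fixation, imaged by high-content fluorescence; bidirectional fit versus DMSO.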
In the case of `CS(=O)(=O)c1ccc([C@@H](CC2CCCC2)C(=O)Nc2cnccn2)cc1Cl`, the outcome is reported as “inactive”. In the case of `O=C(c1ccccc1)c1ccccc1`, the outcome is reported as “inactive”. With `N=C(N)c1ccc(OCCCCCOc2ccc(C(=N)N)cc2)cc1` the outcome was “inactive”. In the case of `CCCCC=O`, the outcome is reported as “inactive”. In the case of `O=C1NS(=O)(=O)c2ccccc21`, the outcome is reported as “inactive”. In the case of `CCCCc1oc2ccccc2c1C(=O)c1cc(I)c(OCCN(CC)CC)c(I)c1`, the outcome is reported as “inactive”. With `CCCCCCCCCCCCOS(=O)(=O)O` the outcome was “inactive”. With `CCCCCCCCCCCCCCC` the outcome was “inactive”. With `Cc1[nH]nc2c1N=C(c1ccccc1Cl)c1cc([N+](=O)[O-])ccc1N2` the AC50 was 0.432 µM (active). For `CN(Cc1cnc2nc(N)nc(N)c2n1)c1ccc(C(=O)N[C@@H](CCC(=O)O)C(=O)O)cc1`, the AC50 was 19.8 µM (active). For `O=C(CCCN1CCC(O)(c2ccc(Cl)cc2)CC1)c1ccc(F)cc1`, the AC50 was 51.7 µM (active). With `CN(C)CCOC(c1ccccc1)c1ccccc1` the outcome was “inactive”. In the case of `CC(=O)Nc1ccc(O)cc1`, the outcome is reported as “inactive”.

Assay: APR_HepG2_MitoticArrest_72hr: Apredica 72-hour HepG2 Assay for Mitotic Arrest (AID 2282918)
Conditions: high-content imaging, actives raise or lower the signal
Summary of the method: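 Read-out is phospho-histone H3 immunofluorescence with Hoechst nuclear segmentation, imaged at 20x. Human HepG2 liver cells received ten concentrations (0.39–200 uM, final DMSO 0.5% v/v) for 72 hr before fixation. Gain or loss of signal was fitted relative to DMSO.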
For `CS(=O)(=O)c1ccc([C@@H](CC2CCCC2)C(=O)Nc2cnccn2)cc1Cl`, the outcome was “inactive”. In the case of `O=C(c1ccccc1)c1ccccc1`, the outcome is reported as “inactive”. In the case of `N=C(N)c1ccc(OCCCCCOc2ccc(C(=N)N)cc2)cc1`, the AC50 is reported as 21.6 µM (active). For `CCCCC=O`, the outcome was “inactive”. For `O=C1NS(=O)(=O)c2ccccc21`, the outcome was “inactive”. With `CCCCc1oc2ccccc2c1C(=O)c1cc(I)c(OCCN(CC)CC)c(I)c1` the AC50 was 8.51 µM (active). For `CCCCCCCCCCCCOS(=O)(=O)O`, the outcome was “inactive”. With `CCCCCCCCCCCCCCC` the outcome was “inactive”. In the case of `Cc1[nH]nc2c1N=C(c1ccccc1Cl)c1cc([N+](=O)[O-])ccc1N2`, the AC50 is reported as 28.8 µM (active). In the case of `CN(Cc1cnc2nc(N)nc(N)c2n1)c1ccc(C(=O)N[C@@H](CCC(=O)O)C(=O)O)cc1`, the outcome is reported as “inactive”. With `O=C(CCCN1CCC(O)(c2ccc(Cl)cc2)CC1)c1ccc(F)cc1` the AC50 was 19.8 µM (active). For `CN(C)CCOC(c1ccccc1)c1ccccc1`, the AC50 was 111 µM (active). For `CC(=O)Nc1ccc(O)cc1`, the outcome was “inactive”.

Assay: APR_HepG2_MicrotubuleCSK_72hr: Apredica 72-hour HepG2 Assay for Microtubule CSK Stabilty (AID 2282919)
Conditions: HepG2 microtubule cytoskeleton, high-content imaging, actives raise or lower the signal
Protocol: APR_HepG2_72hr is a cell-based, multiplexed-readout assay that uses HepG2, a human liver cell line, with measurements taken at 72 hours after chemical dosing in a 384-well plate.APR_HepG2_MicrotubuleCSK_72hr is one of 10 assay component(s) measured or calculated from the APR_HepG2_72hr assay. It is designed to make measurements of protein conformation, a form of conformation reporter, as detected with fluorescence intensity signals by HCS Fluorescent Imaging technology.Data from the assay component APR_HepG2_MicrotubuleCSK_72hr was analyzed into 1 assay endpoint. This assay endpoint, APR_HepG2_MicrotubuleCSK_72hr, was analyzed with bidirectional fitting relative to DMSO as the negative control and baseline of activity. Using a type of conformation reporter, measures of protein for gain or loss-of-signal activity can be used to understand the signaling at the cellular-level. Furthermore, this assay endpoint can be referred to as a primary readout, because this assay has produced multiple assay endpoints where this one serves a signaling function. To generalize the intended target to other relatable targets, this assay endpoint is annotated to the cell morphology intended target family, where the subfamily is cell conformation.
Cells were treated with dimethyl sulfoxide (DMSO) as a solvent control at a final concentration of 0.5% v/v or with compounds in DMSO with a resulting final DMSO concentration of 0.5% v/v. Compound treatment was done at concentrations of 0.39, 0.78, 1.56, 3.12, 6.24, 12.5, 25, 50, 100, and 200 uM in duplicate on each plate. Cells were treated with compounds for 1, 24, or 72 hr. Carbonyl […] m-chloro-phenylhydrazone (CCCP) and taxol were used as positive controls for mitochondrial function and cytoskeletal stability, respectively; DMSO served as the negative control for this experiment. Cells were fixed by the direct addition of 50 uL formaldehyde in Hank's Balanced Salt Solution (HBSS) to a final concentration of 3.7%. After incubation in the fixation medium for 30 min at room temperature (293-298 K), cells were rinsed twice with HBSS and treated with cell permeabilization buffer (16 uL of 0.5% Triton X-100) for 10 min at room temperature (293-298 K) before labeling. For mitochondrial membrane potential and mitochondrial measurements, pre-fixed cells were incubated with 50 uL of MitoTracker Red CMXRos (Invitrogen) at a concentration of 250 nM for 30 min before fixation. In the remaining cases, post-fixed cells were labeled by incubation with a multiplexed mixture of primary antibodies in HBSS for 60 min at room temperature (293-298 K) to detect immunoreactivity of c-Jun (1:500), phospho-histone H3 (1:100), phospho-histone H2A.x (1:200), p53 (1:400), alpha-tubulin (1:200) and Hoechst 33342 (2 ug/mL). Cells were labeled for multiplexed imaging on two separate plates: a) Hoechst 33342, MitoTracker Red, phospho-histone H3, and alpha-tubulin, and b) Hoechst 33342, phospho-histone H2A.x, and c-Jun. A final rinse with HBSS (50 uL) was performed before analysis. The primary and secondary antibodies for the proteins were phospho-histone H3 (rabbit anti-phospho-histone H3 and FITC-donkey anti-rabbit IgG), phospho-histone H2A.x (mouse anti-phospho-histone H2A.x and FITC-donkey anti-mouse IgG), c-Jun (rabbit anti-phospho-c-Jun and Cy3-donkey anti-rabbit IgG), p53 (sheep anti-p53 and Cy5-donkey anti-sheep IgG), alpha-tubulin (mouse anti-alpha-tubulin and Cy5-donkey anti-mouse IgG). These antibodies are available as the CellCiphr HepG2 assay kit (Millipore).Digital images of each well were captured using a Cellomics ArrayScan VTI (Thermo Scientific Cellomics) (0.8 NA objective, 0.63x optical coupler, and XF-93 filter set) at 20x magnification. The images were acquired using the autofocus feature of the ArrayScan instrument, which entails the following steps. First, the camera focuses on channel 1 (Hoechst 33342), where nuclei are identified. Second, a Z offset of 1 um is used for capturing mitochondria (MitoTracker Red). […]
For `N=C(N)c1ccc(OCCCCCOc2ccc(C(=N)N)cc2)cc1`, the outcome was “inactive”. For `CCCCC=O`, the outcome was “inactive”. In the case of `O=C1NS(=O)(=O)c2ccccc21`, the outcome is reported as “inactive”. In the case of `CCCCCCCCCCCCOS(=O)(=O)O`, the outcome is reported as “inactive”. For `CCCCCCCCCCCCCCC`, the outcome was “inactive”. With `Cc1[nH]nc2c1N=C(c1ccccc1Cl)c1cc([N+](=O)[O-])ccc1N2` the outcome was “inactive”. With `CN(Cc1cnc2nc(N)nc(N)c2n1)c1ccc(C(=O)N[C@@H](CCC(=O)O)C(=O)O)cc1` the outcome was “inactive”.

Assay: APR_HepG2_P-H2AX_24hr: Apredica 24-hour HepG2 Assay for H2AX Phosphorylation (AID 2282920)
Conditions: high-content imaging, actives raise or lower the signal
Summary of the method: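 HepG2, 24 hr, cpd 0.39–200 uM (10 conc, duplicate), DMSO 0.5% v/v final. Fix 3.7% formaldehyde, Triton X-100 permeabilize, anti-phospho-H2A.x 1:200 + Hoechst 2 ug/mL. Imaged, bidirectional fit vs DMSO.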
For `CS(=O)(=O)c1ccc([C@@H](CC2CCCC2)C(=O)Nc2cnccn2)cc1Cl`, the outcome was “inactive”. With `O=C(c1ccccc1)c1ccccc1` the outcome was “inactive”. In the case of `N=C(N)c1ccc(OCCCCCOc2ccc(C(=N)N)cc2)cc1`, the AC50 is reported as 39.7 µM (active). With `CCCCC=O` the outcome was “inactive”. For `O=C1NS(=O)(=O)c2ccccc21`, the outcome was “inactive”. In the case of `CCCCc1oc2ccccc2c1C(=O)c1cc(I)c(OCCN(CC)CC)c(I)c1`, the AC50 is reported as 51.7 µM (active). With `OCC(CO)(CBr)CBr` the outcome was “inactive”. In the case of `CCCCCCCCCCCCOS(=O)(=O)O`, the outcome is reported as “inactive”. With `CCCCCCCCCCCCCCC` the outcome was “inactive”. For `Cc1[nH]nc2c1N=C(c1ccccc1Cl)c1cc([N+](=O)[O-])ccc1N2`, the AC50 was 24.9 µM (active). With `CN(Cc1cnc2nc(N)nc(N)c2n1)c1ccc(C(=O)N[C@@H](CCC(=O)O)C(=O)O)cc1` the outcome was “inactive”. With `CCCCC(CC)C(=O)O` (stereo unspecified) the outcome was “inactive”. In the case of `O=C(CCCN1CCC(O)(c2ccc(Cl)cc2)CC1)c1ccc(F)cc1`, the AC50 is reported as 100 µM (active). With `CN(C)CCOC(c1ccccc1)c1ccccc1` the outcome was “inactive”. In the case of `CC(=O)Nc1ccc(O)cc1`, the outcome is reported as “inactive”.

Assay: APR_HepG2_StressKinase_72hr: Apredica 72-hour HepG2 Assay for Stress Kinase (AID 2282921)
Conditions: HepG2 stress kinase (phospho-c-Jun) imaging, actives raise or lower the signal
Summary of the method: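 Dose 0.39–200 uM (10 pts, duplicate), 0.5% DMSO; 72 h; fix 3.7% formaldehyde 30 min RT; Triton permeabilize; anti-phospho-c-Jun/Cy3 + Hoechst 60 min RT; image 20x; fit gain/loss vs DMSO.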
For `CS(=O)(=O)c1ccc([C@@H](CC2CCCC2)C(=O)Nc2cnccn2)cc1Cl`, the outcome was “inactive”. With `O=C(c1ccccc1)c1ccccc1` the outcome was “inactive”. In the case of `N=C(N)c1ccc(OCCCCCOc2ccc(C(=N)N)cc2)cc1`, the outcome is reported as “inactive”. With `CCCCC=O` the outcome was “inactive”. With `CCCCc1oc2ccccc2c1C(=O)c1cc(I)c(OCCN(CC)CC)c(I)c1` the outcome was “inactive”. With `OCC(CO)(CBr)CBr` the outcome was “inactive”. With `CCCCCCCCCCCCOS(=O)(=O)O` the outcome was “inactive”. With `CCCCCCCCCCCCCCC` the outcome was “inactive”. With `Cc1[nH]nc2c1N=C(c1ccccc1Cl)c1cc([N+](=O)[O-])ccc1N2` the AC50 was 11.7 µM (active). With `CN(Cc1cnc2nc(N)nc(N)c2n1)c1ccc(C(=O)N[C@@H](CCC(=O)O)C(=O)O)cc1` the outcome was “inactive”. With `CCCCC(CC)C(=O)O` (stereo unspecified) the outcome was “inactive”. With `O=C(CCCN1CCC(O)(c2ccc(Cl)cc2)CC1)c1ccc(F)cc1` the AC50 was 42.5 µM (active). For `CN(C)CCOC(c1ccccc1)c1ccccc1`, the outcome was “inactive”. In the case of `CC(=O)Nc1ccc(O)cc1`, the outcome is reported as “inactive”.

Assay: APR_HepG2_StressKinase_24hr: Apredica 24-hour HepG2 Assay for Stress Kinase (AID 2282922)
Conditions: HepG2 stress kinase (phospho-c-Jun) imaging, actives raise or lower the signal
Summary of the method: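 HepG2 cells exposed 24 h to 0.39–200 uM compound in duplicate (0.5% v/v DMSO final). Cells fixed in 3.7% formaldehyde, permeabilized and immunostained for phospho-c-Jun; read by high-content fluorescence imaging, fitted bidirectionally against DMSO.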
In the case of `CS(=O)(=O)c1ccc([C@@H](CC2CCCC2)C(=O)Nc2cnccn2)cc1Cl`, the outcome is reported as “inactive”. For `O=C(c1ccccc1)c1ccccc1`, the outcome was “inactive”. For `N=C(N)c1ccc(OCCCCCOc2ccc(C(=N)N)cc2)cc1`, the outcome was “inactive”. For `CCCCC=O`, the outcome was “inactive”. For `CCCCc1oc2ccccc2c1C(=O)c1cc(I)c(OCCN(CC)CC)c(I)c1`, the AC50 was 58.2 µM (active). In the case of `OCC(CO)(CBr)CBr`, the outcome is reported as “inactive”. For `CCCCCCCCCCCCOS(=O)(=O)O`, the outcome was “inactive”. With `CCCCCCCCCCCCCCC` the outcome was “inactive”. In the case of `Cc1[nH]nc2c1N=C(c1ccccc1Cl)c1cc([N+](=O)[O-])ccc1N2`, the AC50 is reported as 19.8 µM (active). With `CN(Cc1cnc2nc(N)nc(N)c2n1)c1ccc(C(=O)N[C@@H](CCC(=O)O)C(=O)O)cc1` the outcome was “inactive”. In the case of `CCCCC(CC)C(=O)O` (stereo unspecified), the outcome is reported as “inactive”. In the case of `O=C(CCCN1CCC(O)(c2ccc(Cl)cc2)CC1)c1ccc(F)cc1`, the AC50 is reported as 103 µM (active). With `CN(C)CCOC(c1ccccc1)c1ccccc1` the outcome was “inactive”. For `CC(=O)Nc1ccc(O)cc1`, the outcome was “inactive”.
